Source: ChEMBL document CHEMBL4888484, “Replenishing the malaria drug discovery pipeline: Screening and hit evaluation of the MMV Hit Generation Library 1 (HGL1) against asexual blood stage Plasmodium falciparum ,using a nano luciferase reporter read-out” (2022)
Among all 4,800 compounds or so, about 420 (8.8%) showed an effect of 50% or more. The sample holds strong results, similar compounds and a random draw of the others, so the mix is not that of the screen.

Test system: Plasmodium falciparum
Assay: Confirmatory screen in NF54 nanoGlo assay, in single point, at 2uM, 72h
Format: functional, Erythrocyte
Details: timepoint 72 hour

SMILES | % Inhibition [%]
CCc1ccc(-c2cc3n(n2)C[C@@](C)(C(=O)NC2CCCCC2)N(c2cc(C)cc(C)c2)C3=O)cc1 | 74
CN(CCCNC(=O)Cc1n[nH]c(=O)c2ccccc12)Cc1ccccc1 | -2
O=S(=O)(Nc1nncs1)c1cccs1 | -10
CCOC(=O)c1cc(NC(=O)C(C)(C)NC(=O)OC(C)(C)C)c(F)cc1C | -2
c1ccc(Cn2ncc3cc(-c4nc(C5CC5)no4)cnc32)cc1 | 3
CCOc1ccc(NC(=O)Cn2cnc3c(-c4cccc(OC)c4)cn(C)c3c2=O)cc1 | -1
CCN(CC)c1ccc(C(=O)Nc2ccc3nc(N4CCCC4)cc(C)c3c2)cc1 | 85
c1ccc(N2CCN(C3CCN(Cc4ccncc4)CC3)CC2)cc1 | -6
COc1ccc(Oc2c(CN(CC3CC3)C(=O)c3ccccc3)c(-c3ccccc3)nn2C)cc1 | 2
COc1ccc2oc(-c3ccc(CNC(=O)c4ccccc4)cc3)nc2c1 | -5
NC(=O)c1ccc(C(F)(F)F)n(C[C@H](O)c2cc(Cl)ccc2Cl)c1=O | 63
O=C(NC[C@H]1CCCO1)N1CCN(c2nccs2)C(=O)C1 | 1
CCN1C(=O)c2ccccc2N2C(=O)CC[C@@]12C(=O)Nc1cccc(OC)c1 | 92
CCOC[C@@H](O)CN(Cc1c(C)nn(-c2ccccc2)c1Oc1cccc(C)c1)C1CC1 | 10
CC(C)N1CCN(C(=O)CN2N=C(c3nc(-c4ccccc4)no3)CCC2=O)CC1 | 5
Cn1cccc1C(=O)NC1CCN(c2ccc(Cl)c(C#N)n2)CC1 | -5
Cc1cc(CN(C)c2cc(C3CC3)nc(N(C)Cc3cc(C)on3)n2)no1 | -13
CCc1nnc(NC(=O)C2CC2c2ccccc2)s1 (stereo not given) | -3
Cc1ccc(CNC(=O)c2nc(-c3ccncc3)cs2)o1 | 7
COc1ccc(CC(=O)NCc2nnc3n2CCC3)cc1 | 12
CCn1cnnc1C1CCN([C@@H](C)C(=O)Nc2ccccc2C)CC1 | -7
C[C@H]1CCCN(S(=O)(=O)NCC(=O)Nc2ccccn2)C1 | -15
Cc1c(NS(=O)(=O)c2ccc(Cl)cc2)c(-n2cnnc2)nn1C | -7
Cc1onc(C(=O)N2CCC3(CC2)CC[C@]3(C)O)c1Cn1cccn1 | -6
O=C(Nc1ccccc1)c1ccc2c(c1)C(=O)N(CCc1ccccc1)C2=O | -9

SMILES | % Inhibition [%]
COc1ccc(CNC(=O)N2C[C@H](C)OC3(CCCCC3)C2)cc1OC(F)F | -8
CC[C@@H](CCNS(=O)(=O)c1cn(C(F)F)nc1C)n1ccc(C(F)(F)F)n1 | -8
Cc1cc(=O)[nH]c(-n2nc(C3CC3)cc2NC(=O)C(c2ccccc2)c2ccccc2)n1 | 91
Cc1cc(C(=O)NCC[C@H](C)n2nc(C)cc2C)c2c(-c3ccc(F)cc3)noc2n1 | -9
Cn1nc(C(F)(F)F)cc1B1OC(C)(C)C(C)(C)O1 | 4
COc1ccc(S(=O)(=O)N2CCN(C(=O)N(C)C)[C@@H]2c2ccccc2)cc1 | 0
Cn1ccc(NC(=O)c2cccc3ccccc23)n1 | -8
COc1ccc2cccc(NC(=O)c3cc(-c4cc(OC)c(OC)c(OC)c4)n[nH]3)c2n1 | 64
Cc1ccsc1NC(=O)OC(C)(C)C | 1
Cc1ccccc1CNC(=O)[C@H]1CCCN(c2nc3cccnc3n(Cc3ccccc3)c2=O)C1 | -6
Cc1cnc(C2CCC2)n1CCNS(=O)(=O)c1ccccc1 | -4
CCN(CCc1ccncc1)S(=O)(=O)c1ccc(N2C(=O)CCS2(=O)=O)cc1C | 6
CCC(=O)Nc1nc2c(OC)cc(NS(=O)(=O)c3c(C)noc3C)cc2s1 | -4
Cc1nonc1N(Cc1ccc(Cl)cc1Cl)S(=O)(=O)c1ccccc1 | -22
O=C(C[C@@H]1C=CCC1)Nc1nc(-c2ccc(Cl)cc2)cs1 | 2
O=C(Nc1cnc2ccccc2c1)c1ccccc1C(=O)c1ccc(F)cc1 | 96
COc1ccc(S(=O)(=O)N(C2CCCCC2)C2CCCCC2)cc1 | -11
Cc1cccc(C(=O)Nc2nc3cc4sc(NC(=O)c5cccc(C)c5)nc4cc3s2)c1 | 7
O=C(CCCc1ccccc1)Nc1cc(C2CC2)nn1-c1nc(-c2ccccc2)cc(=O)[nH]1 | 48
COc1ccc(C(=O)Nc2nnc([C@H]3CC(=O)N(c4ccc(C)cc4)C3)o2)cc1OC | -16
COc1ccc(N2CCN(c3nccn4nc(-c5cccs5)cc34)CC2)cc1 | 6
CCN(CC(C)(C)O)C(=O)C1CCCCCC1 | -9
COc1ccc(-c2c(C(F)(F)F)n[nH]c2-c2ccc(OCc3ccccc3F)cc2O)cc1 | 90
COc1cc(NC(=O)c2ccccc2Cl)cc(S(=O)(=O)c2ccc(Cl)cc2)c1 | -15
CC1(C)CCC(Nc2ccc(C(N)=O)nn2)CC1 | 70

SMILES | % Inhibition [%]
CC(C)c1cc(=O)[nH]c(-n2nc(C3CC3)cc2NC(=O)c2ccc(F)cc2)n1 | 93
COC[C@@H](C)CNc1nc(C)cc(C)n1 | -3
CCN1CCN(c2nc(O)c3c(n2)NC(=O)C[C@H]3c2cccc(F)c2)CC1 | -11
N/C(CC(=O)Nc1cccc(Cl)c1)=N/O | -4
Cc1cc(C(=O)Nc2ccc(Br)c(C)n2)no1 | -12
CC(C)N1CCO[C@H](C(=O)Nc2c[nH]nc2-c2ccccc2)C1 | -5
O=C(Cn1nnc2ccccc21)N(Cc1ccccc1)C1(C(=O)Nc2ccc3c(c2)OCO3)CCCCC1 | 23
C[C@H]1CNCCN1C(=O)c1coc2ccccc12 | -4
Cc1ccc(C(=O)Nc2cc3c4c(c2)C2CCCC2CN4CC2CCCC32)cc1 (stereo not given) | 60
CCNC(=O)c1nc(-c2ccncc2)cs1 | -21
O=C(Nc1cccc2ccccc12)c1nn[nH]c1NS(=O)(=O)c1ccccc1 | -9
CC1CCN(c2nccnc2Oc2ccc(C(=O)NCc3ccccc3Cl)cc2)CC1 | 59
COc1ccc(C(=O)Cn2nc(C)cc2C)cc1 | -4
COc1ccc(Cl)cc1S(=O)(=O)N(C)[C@H]1CCc2n[nH]c(=O)n2CC1 | -5
O=C(NCc1cc(F)cc(F)c1)c1csc(C(=O)NC2CC2)n1 | -6
O=S(=O)(c1ccc(Cl)cc1)N1CCC(c2cc(-c3cccc(C(F)(F)F)c3)[nH]n2)CC1 | -1
CC1(C)CC(=O)C2(Cc3ccccc3N3CCN(Cc4ccccc4)C[C@H]32)C(=O)C1 | 8
Cn1cncc1CC(=O)Nc1ccnc(NC(=O)OC(C)(C)C)c1 | 96
Cc1ccc(C(=O)N2CCCC23CCC3)nn1 | -11
c1ccc2cc(-c3ccc4ccccc4n3)ccc2c1 | -1
CN(C(=O)C1C(C(=O)O)C1(C)C)c1ccccc1OC(F)F (stereo not given) | -2
CC[n+]1c(C)n(C2CCCCC2)c2ccc(C(=O)OC)cc21 | 0
COCCN(CC1CN(Cc2cccs2)CC1c1cccc(F)c1)C(=O)C(C)C (stereo not given) | -3
Cc1ccc(S(=O)(=O)Nc2c(S(=O)(=O)c3ccccc3)c3nc4ccccc4nc3n2CCc2ccccc2)cc1 | 97
Cc1cccc(NC(=O)CS(=O)(=O)Cc2cc(Cl)cc3c2OCOC3)c1C | -10

SMILES | % Inhibition [%]
COc1c(Cl)cc(Cl)cc1CNC(C)C | 4
Cc1ccc(C(=O)N(Cc2cccc(F)c2)c2ccc(CC(=O)N[C@@H](C)c3ccccc3)cc2)cc1 | 81
COc1ccnc(N2CCc3nn(C(C)C)c(=O)cc3C2)n1 | -4
CCC(C)(CC)[C@@](O)(C#CC[N+]1(Cc2ccccc2Cl)CCCCC1)c1ccccc1 | 4
COc1ccnc(NCc2ccc(N3CCOCC3)cc2)n1 | -3
NC(=O)c1ccccc1NC(=O)C1CCN(c2cc(C3CC3)ncn2)CC1 | 53
Cc1c(C(C)C)c(=O)n(-c2ccc(S(=O)(=O)N3CCN(c4nc5ccccc5nc4-c4ccccc4)CC3)cc2)n1C | -20
Cc1cc(C)cc(Nc2nc(C)cc(=O)n2CC(=O)N2CCN(c3ccc(F)cc3)CC2)c1 | -1
Oc1ccc(C2=C(c3ccccc3)N=NCN2O)c(O)c1 | -14
COc1ccc(CC(=O)NCCn2c(C(F)(F)F)nc3ccccc32)cc1 | 42
Nc1cc2c(cc1C1=Nc3ccccc3C(c3ccccc3)(c3ccccc3)N1)OCO2 | 10
O=C(Nc1sc2c(c1C(=O)O)CCC2)c1ccsc1 | -3
C1CCC(Nc2nc3nonc3nc2N2CCCCC2)CC1 | 1
COc1ccc(C(=O)N2CC(C(=O)O)CCC2c2ccccc2)cc1 (stereo not given) | 3
COc1ccc2[nH]c3c(c2c1)CCN(C(=O)c1ccc(C)c(C)c1)[C@@H]3c1ccccc1OC | 84
Cc1cc(NS(=O)(=O)c2cccs2)n(-c2ccncc2)n1 | 2
COc1ccc(NC(=O)CCC(=O)N2CCc3ccccc3C2)cc1 | 3
COc1cccc(CNCCCn2ccnc2)c1OCc1ccc(F)cc1 | 6
COc1ccc(C(=O)C[n+]2nc(CNc3ccc(Br)cc3)n3c2CCCCC3)cc1 | 84
COc1ccc(-c2cc(-c3ccccc3)nc(N3CCC(C)CC3)n2)cc1 | 50
Cc1ccccc1CNC(=O)[C@H]1CCCN(c2nc3ccccc3[nH]c2=O)C1 | -1
CCc1cc(=O)[nH]c(-n2nc(C3CC3)cc2NC(=O)C2CCCCC2)n1 | 88
COc1ccc(CC[C@](C)(O)c2cc(C(N)=O)no2)cc1 | -9
Cc1nn(Cc2ccccc2)c2c1C(c1cccc(Cl)c1Cl)c1c(C)nn(Cc3ccccc3)c1O2 | 9
CCc1ccc(NCc2c(OCc3ccc(Br)cc3)ccc3ccccc23)cc1 | -11
